The nature of assay [1]: qHTS assay to identify small molecule agonists of the retinoic acid receptor (RAR) signaling pathway (AID 1159553). In outline:
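Cell line C3RL4, RARE luciferase reporter. Treatment: compounds in DMSO, 6 hr, 37 C, 5% CO2, after overnight plating. Detection: luminescence, 30 min RT after reagent.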

For assay [2], the target named is Luciferin 4-monooxygenase (Photinus pyralis) (UniProt P08659). The experiment in a line: qHTS assay to identify small molecule inhibitors of firefly luciferase (AID 1224835). Further: nearly all actives have a fitted effect of over 25% in size. Further: potency means the concentration at half of the fitted maximal effect. The method in brief: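 Inhibition of purified Photinus luciferase is measured by luminescence. Substrate levels (D-luciferin, ATP) sit at their KM values. Each compound is tested in a concentration series.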
Chain of Luciferin 4-monooxygenase (Photinus pyralis) (P08659 whole entry, looked up): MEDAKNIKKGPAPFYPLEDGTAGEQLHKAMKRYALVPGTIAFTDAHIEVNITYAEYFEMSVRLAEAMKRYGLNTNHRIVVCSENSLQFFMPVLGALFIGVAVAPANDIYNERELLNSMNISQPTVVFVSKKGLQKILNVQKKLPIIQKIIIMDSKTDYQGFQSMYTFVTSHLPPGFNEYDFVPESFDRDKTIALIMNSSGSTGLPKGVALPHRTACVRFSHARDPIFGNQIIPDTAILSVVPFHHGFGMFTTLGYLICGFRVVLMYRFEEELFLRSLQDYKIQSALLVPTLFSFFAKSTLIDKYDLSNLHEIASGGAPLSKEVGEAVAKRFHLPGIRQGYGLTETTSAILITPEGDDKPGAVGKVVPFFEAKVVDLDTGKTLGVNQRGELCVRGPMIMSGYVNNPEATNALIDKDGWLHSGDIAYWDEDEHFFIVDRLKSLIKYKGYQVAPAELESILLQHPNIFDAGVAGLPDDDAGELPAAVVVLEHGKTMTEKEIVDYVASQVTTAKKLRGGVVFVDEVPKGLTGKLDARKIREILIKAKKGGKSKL
(In general: Quantitative high-throughput screening tests each substance at several concentrations.)

Assay [3] is described as follows: qHTS assay to identify small molecule agonists of the constitutive androstane receptor (CAR) signaling pathway - cell viability counter screen (AID 1224836). Further: series mostly up to about 92 µM; nearly all actives have a fitted effect of over 45% in size. The method in brief: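 23 h treatment, 37 C, 5% CO2. Cell line: HepG2 stably expressing hCAR with a CYP2B6-2.2kb construct. Co-treatment: PK11195, 0.75 uM final. Read-out: CellTiter-Fluor fluorescence intensity.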

A short description of assay [4]: qHTS assay to identify small molecule antagonists of the constitutive androstane receptor (CAR) signaling pathway - cell viability counter screen (AID 1224837). Further: nearly all actives have a fitted effect of over 45% in size. Further: potency means the concentration at half of the fitted maximal effect. The method in brief:
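Fluorescence from CellTiter-Fluor served as the viability signal. Human hepatoma HepG2 cells stably bearing hCAR and CYP2B6-2.2kb received compound plus CITCO (50 nM final) for 23 hr.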

Assay [5] addresses Nuclear receptor subfamily 1 group I member 3 (Homo sapiens) (UniProt Q14994). The experiment in a line: qHTS assay to identify small molecule antagonists of the constitutive androstane receptor (CAR) signaling pathway (AID 1224838).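 Further: HepG2 cells stably expressing hCAR with CYP2B6 luciferase reporter stimulated by CITCO; nearly all actives have a fitted effect of over 40% in size.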 Further: potency means the concentration at half of the fitted maximal effect. In outline:
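Quantitative HTS in double-stable HepG2-CYP2B6-hCAR cells. After 4 h plating, cells get compound (15 concentrations) and CITCO at 50 nM final, incubate 24 h at 37 C, then ONE-Glo luminescence is read.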

The nature of assay [6]: qHTS assay to identify small molecule agonists of the estrogen related receptor signaling pathway with the pleiotropic PPARgamma coactivator (PGC) from Tox21 10K library (AID 1224842). Further: nearly all actives have a fitted effect of over 15% in size. The method in brief: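 Luminescence from One-Glo (30 min, room temperature) measured after PGC/ERR cells had 18 h at 37 C with pinned compound (23 nL in DMSO). Cells had been seeded at 2,000 per well and pre-incubated 6 h.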

For assay [7], the target named is Thyrotropin receptor (Homo sapiens) (UniProt P16473). The experiment in a line: qHTS assay to identify small molecule agonists of the thyroid stimulating hormone receptor (TSHR) signaling pathway (AID 1224843; calls by dose curve; further: nearly all actives have a fitted effect of over 45% in size). In outline:
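HEK293 cells stably bearing the thyrotropin receptor were plated at 800 cells/well and challenged with compound (30 min, RT). Accumulated cAMP was quantified via cAMP-d2 competing for cryptate-tagged antibody.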

Assay [8] is described as follows: qHTS assay to identify small molecule agonists of the hypoxia (HIF-1) signaling pathway - cell viability counter screen (AID 1224844; calls by dose curve; further: nearly all actives have a fitted effect of over 50% in size; further: potency means the concentration at half of the fitted maximal effect). In outline: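 Luminescent ATP content (CellTiter-Glo, 30 min, room temperature) served as the viability measure in HRE-bla ME-180 cells exposed to compounds for 17 hrs in low-serum medium (0.5% dialyzed FBS).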
The target of assay [9] is Nuclear receptor subfamily 1 group I member 3 (Homo sapiens) (UniProt Q14994). In words: qHTS assay to identify small molecule agonists of the constitutive androstane receptor (CAR) signaling pathway (AID 1224839).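 Further: HepG2 cells stably carrying human CAR and a CYP2B6 luciferase reporter; series mostly up to about 92 µM; nearly all actives have a fitted effect of over 15% in size.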 In outline: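 Compounds tested at 15 concentrations on HepG2 cells stably harbouring hCAR and CYP2B6-2.2kb reporter constructs, co-treated with PK11195 (0.75 uM final), 24 h at 37 C; luminescent reporter signal quantified.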
Chain of Nuclear receptor subfamily 1 group I member 3 (Homo sapiens) (Q14994 whole entry, looked up): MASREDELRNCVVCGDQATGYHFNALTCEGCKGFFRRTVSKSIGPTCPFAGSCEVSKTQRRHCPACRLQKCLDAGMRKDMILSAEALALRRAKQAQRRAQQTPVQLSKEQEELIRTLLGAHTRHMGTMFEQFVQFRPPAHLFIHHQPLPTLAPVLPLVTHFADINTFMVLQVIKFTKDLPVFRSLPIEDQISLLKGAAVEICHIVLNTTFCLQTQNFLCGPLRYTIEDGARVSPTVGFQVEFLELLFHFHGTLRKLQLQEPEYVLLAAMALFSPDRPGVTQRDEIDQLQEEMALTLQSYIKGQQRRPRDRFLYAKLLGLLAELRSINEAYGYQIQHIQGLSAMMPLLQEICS

A short description of assay [10]: qHTS assay to identify small molecule agonists of H2AX (AID 1224845; active means well fitted activation curve with a large enough effect in the signal ratio in the repeat runs, not every such curve was filed as active; the % refers to the signal ratio). The method in brief: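 Phospho-H2AX Ser139 measured by HTRF (ex 320 nm; em 665 and 620 nm) after 24 hr antibody incubation. Compounds, 15 concentrations, 0.76% DMSO, were applied to CHO-K1 cells for 3hr at 37C before lysis.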
The nature of assay [11]: qHTS assay to identify small molecule antagonists of the estrogen related receptor (ERR) signaling pathway from Tox21 library - cell viability counter screen (AID 1224834). Further: nearly all actives have a fitted effect of over 30% in size. Further: potency means the concentration at half of the fitted maximal effect. In outline:
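Viability readout (CellTiter-Fluor fluorescence, 30 min at 37 C) multiplexed with the ERR assay; cells treated 17.5 h at 37 C with compounds delivered in DMSO.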

The nature of assay [12]: qHTS assay to identify small molecule antagonists of the estrogen related receptor signaling pathway with the pleiotropic PPARgamma coactivator (PGC) from Tox21 10K library - cell viability counter screen (AID 1224840; active means well fitted cell-killing curve with a large enough effect in the repeat runs, not every such curve was filed as active; further: nearly all actives have a fitted effect of over 40% in size). In outline:
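Compounds in DMSO, alongside positive and negative controls, were pinned onto PGC/ERR cells (2,000 per well). Exposure lasted 17.5 hours at 37 C, followed by a 30-minute CellTiter-Fluor incubation and fluorescence reading.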

Assay [13] is described as follows: qHTS assay to identify small molecule antagonists of the estrogen related receptor signaling pathway with the pleiotropic PPARgamma coactivator (PGC) from Tox21 10K library (AID 1224841; call rule not given here; further: actives are mostly falling curves and most rising ones were filed inactive; nearly all actives have a fitted effect of over 50% in size; further: potency means the concentration at half of the fitted maximal effect). In outline:
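Compound exposure ran 18 hours at 37 C in PGC/ERR cells (2,000/well) that had first rested 6 hours in a 37 C/5% CO2 incubator. Luciferase activity was then detected with One-Glo after a 30-minute room-temperature step.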

Assay [14] is described as follows: qHTS assay to identify small molecule antagonists of the estrogen related receptor (ERR) signaling pathway - cell viability counter screen (AID 1224818).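 Further: series mostly up to about 46 µM; viability measured after 17.5 h of compound exposure.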 In outline: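 Here, ERR cells are plated at 2,000 cells per well, allowed 6 h to attach, and treated with compounds in DMSO for 17.5 h at 37 C. CellTiter-Fluor is then added and fluorescence read after 30 min.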

The nature of assay [15]: qHTS assay to identify small molecule antagonists of the estrogen related receptor (ERR) signaling pathway (AID 1224819;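 further: luminescence from an ERR-driven luciferase reporter measured with One-Glo reagent; series mostly up to about 46 µM; nearly all actives have a fitted effect of over 50% in size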). The method in brief:
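LOPAC library screened for antagonism as reduced One-Glo luminescence in ERR reporter cells (2,000/well). Compounds were added after 6 h pre-incubation and left 18 h at 37C; reading followed a 30 min room-temperature reagent step.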

The nature of assay [16]: qHTS assay to identify small molecule agonists of the estrogen related receptor (ERR) signaling pathway (AID 1224820). Further: potency means the concentration at half of the fitted maximal effect. In outline:
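ERR reporter cells (NTP line) plated 2,000/well, incubated 6 h at 37 C/5% CO2, then pinned with compounds in DMSO and held 18 h at 37 C. One-Glo added; luminescence read after 30 min at room temperature.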

Assay [17] deals with estrogen-related receptor alpha (ERRalpha) with PGC-1alpha coactivator, human. The experiment in a line: qHTS assay to identify small molecule antagonists of the estrogen related receptor signaling pathway with the pleiotropic PPARgamma coactivator (PGC) (AID 1224821; calls by dose curve;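 further: series mostly up to about 46 µM; lower luminescence signal means antagonism of PGC/ERR signalling; nearly all actives have a fitted effect of over 50% in size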). In outline: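 Cells engineered for PGC/ERR signalling (line from NTP) were plated 6 h at 37 C/5% CO2, then exposed to DMSO-dissolved compound for 18 h at 37 C. Luciferase activity was read by One-Glo luminescence after 30 min at room temperature.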

The nature of assay [18]: qHTS assay to identify small molecule antagonists of the estrogen related receptor signaling pathway with the pleiotropic PPARgamma coactivator (PGC) cell viability counter screen (AID 1224822; further: series mostly up to about 46 µM). The method in brief:
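qHTS format, DMSO compound stocks pin-transferred onto PGC/ERR cells 6 h after plating; 17.5 h exposure at 37 C, then CellTiter-Fluor fluorescence.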

The nature of assay [19]: qHTS assay to identify small molecule agonists of the hypoxia (HIF-1) signaling pathway (AID 1224846; active means well fitted activation curve with a large enough effect in the signal ratio in the repeat runs, not every such curve was filed as active; the % refers to the signal ratio). The method in brief: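 Measured by blue/green FRET after loading CCF4-AM: beta-lactamase expressed from a hypoxia response element in ME-180 cells. Test agents were delivered in DMSO and left 17 hrs; cells had been plated 5 hrs earlier in low-serum (0.5% dialyzed FBS) medium.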

Records with an inconclusive call do not appear. The source made the active and inactive calls. Unless noted, the call rests on the fitted dose curve; in most records, active means well fitted curve in the direction sought with a large enough effect in the repeat runs; inconclusive means weak or mixed curves; inactive means no such curve, though single readings can be large; an effect the other way counts as inactive or inconclusive.

Chain of Thyrotropin receptor (Homo sapiens) (P16473 whole entry, looked up): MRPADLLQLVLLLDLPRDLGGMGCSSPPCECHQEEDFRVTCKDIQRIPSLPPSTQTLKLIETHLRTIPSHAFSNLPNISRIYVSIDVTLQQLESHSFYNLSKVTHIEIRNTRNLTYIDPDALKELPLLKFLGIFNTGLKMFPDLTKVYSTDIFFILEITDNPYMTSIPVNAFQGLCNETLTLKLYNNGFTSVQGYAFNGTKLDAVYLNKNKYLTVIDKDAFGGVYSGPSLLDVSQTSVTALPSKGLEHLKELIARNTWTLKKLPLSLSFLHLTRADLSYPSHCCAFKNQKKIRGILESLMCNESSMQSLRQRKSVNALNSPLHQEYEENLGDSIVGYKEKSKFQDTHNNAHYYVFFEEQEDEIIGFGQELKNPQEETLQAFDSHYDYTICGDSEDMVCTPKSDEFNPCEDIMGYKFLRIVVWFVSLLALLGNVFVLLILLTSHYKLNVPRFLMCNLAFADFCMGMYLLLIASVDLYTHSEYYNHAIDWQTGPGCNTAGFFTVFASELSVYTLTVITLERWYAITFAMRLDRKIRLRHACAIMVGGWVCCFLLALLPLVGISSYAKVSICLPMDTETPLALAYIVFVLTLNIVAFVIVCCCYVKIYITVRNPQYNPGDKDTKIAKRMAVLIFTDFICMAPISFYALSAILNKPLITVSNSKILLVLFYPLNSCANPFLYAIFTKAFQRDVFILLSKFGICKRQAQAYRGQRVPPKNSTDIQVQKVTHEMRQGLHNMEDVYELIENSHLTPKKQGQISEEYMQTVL

For `CC(Cc1ccc(O)c(O)c1)C(C)Cc1ccc(O)c(O)c1` (centres undefined), the Potency entry in [1], in assay [3], in [4], in [5], in [6] and in assay [7] was “inactive” in each case. The Potency result in assay [8] was “inactive”. Further, in [2], the Potency is 71 µM (active).

With `C=CCc1cc(S(=O)(=O)c2ccc(O)c(CC=C)c2)ccc1O`, the Potency result in assay [1], in assay [2], in assay [3], in assay [5], in assay [9] and in assay [6] was “inactive” in each case. In addition, the Potency entry in assay [7], in [8] and in assay [10] was “inactive” each time.

On to `CCCCCCCCCCCCCCCCC(C(=O)O)C(O)(CC(=O)O)C(=O)O` (centres undefined), for which the Potency entry in [1], in assay [11], in assay [2], in assay [3], in assay [4] and in assay [5] was “inactive” throughout. Further, the Potency entry in assay [9], in assay [12], in assay [13], in [6], in assay [7] and in assay [10] was “inactive” each time.

Regarding `CN1CCc2cc(NC(=O)Nc3cccnc3)ccc21`, the Potency entry in assay [14], in [15], in [17] and in assay [18] was “inactive” each time. Moreover, in assay [16], the Potency was 9.08 µM (active).

Take `CCOC(=O)C(C)Oc1cccc2c(=O)n(CC(=O)Nc3ccc4c(c3)OCCO4)ccc12` (centres undefined): the Potency entry in [14], in assay [15], in assay [16], in assay [17] and in assay [18] was “inactive” in each case.

For the compound `CN1CC(O)C(O)C(O)C1CO` (centres undefined), the Potency result in assay [14], in [15], in assay [16], in assay [17] and in assay [18] was “inactive” each time.

With `S=C1NC=NC2N=CNC12` (centres undefined), the Potency result in [1], in [2], in assay [9], in [12], in assay [6] and in [7] was “inactive” each time. Besides, the Potency entry in assay [8] and in [19] was “inactive” each time. Also, the Potency in assay [5] is 6.11 µM (active); in assay [13] it was 0.486 µM (active).

`NC(=O)C1=CN(C2OC(COP(=O)(O)OP(=O)(O)OC[C@H]3O[C@@H](n4cnc5c(N)ncnc54)[C@H](OP(=O)(O)O)C3O)C(O)C2O)C=CC1` (some centres undefined): the Potency result in assay [14], in assay [15], in assay [16], in [17] and in [18] was “inactive” throughout.

Turning to `CC(=O)NC[C@H]1CN(c2ccc(N3CCOCC3)c(F)c2)C(=O)O1`, the Potency result in assay [14], in [15], in assay [16], in assay [17] and in assay [18] was “inactive” throughout.

`NCc1cccc(C2CCN(C(=O)c3ccc(C#Cc4ccccc4F)o3)CC2)c1`: the Potency result in assay [1], in [2] and in assay [9] was “inactive” throughout. The values for the Potency in assay [11], in assay [4] and in assay [8] were 68.6 µM (active), 68.6 µM (active) and 54.9 µM (active), respectively.

For `COc1ccc2c(c1)CCC1C2CC[C@@]2(C)C1CC[C@@H]2NCCCCCCN1C(=O)CCC1=O` (some centres undefined), the Potency result in assay [14], in assay [15], in assay [16] and in assay [17] was “inactive” throughout.

On to `Nc1nc(Nc2ccccc2)nc2c1ncn2[C@@H]1O[C@H](CO)C(O)[C@H]1O` (some centres undefined), for which the Potency result in assay [14], in assay [15], in [16], in assay [17] and in [18] was “inactive” each time.

With `NCCCS(=O)(=O)O`, the Potency result in assay [14], in [15], in [16], in assay [17] and in assay [18] was “inactive” throughout.

As for `O=C(O)CNC(=O)C(CS)Cc1ccccc1` (centres undefined), the Potency result in [14], in assay [15], in [16], in [17] and in [18] was “inactive” throughout.
